Most compounds without a hit are left out; they make up all but 10% or so of the library.
PNC inhibitor: inhibitors of perinucleolar compartment assembly; PC3M PTB-GFP, PNC prevalence imaging, 16 h; hits give low values; activity change (PNC), negative = inhibition, % at 10 µM; 140,000 compounds, 3.1% hits;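 active = readout at or below -70, meaning at least 70% loss of cells showing the perinucleolar compartment, a nuclear body marking cancer cells; inconclusive = readout between -30 and a set limit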;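 also: plate controls were DMSO wells for no effect and camptothecin positive control wells for full effect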
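Read-out is percentage of cells bearing a perinucleolar compartment, from automated 20x imaging of fixed, Hoechst-stained PC3M PTB-GFP cells. Cells were seeded 4 h, then exposed 16 h to compound (23 nl of library stock) in duplicate plates.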
HPGD block: HPGD (human) dehydrogenase inhibition. AID 894. P15428. Potency, µM, for inactives: at the top dose activity change, negative = inhibition, usual class: inhibitors. 150,000 compounds, 4.3% hits. purified HPGD, NADH fluorescence kinetic, PGE2 substrate; also: potency is read from the fitted curve at half-maximal effect
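NADH formation kinetics: reaction with 30 uM PGE2 and 1 mM NAD+ (final), 20 nM enzyme, Tris-HCl pH 8 with Tween 20, after 15 min compound preincubation at room temperature. Fluorescence change, last versus first of five reads.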
LMNA splice mod: changes lamin A minigene splicing in HeLa cells | HeLa LMNA splicing GFP/RFP minigene ratio, 48 h | Potency, µM (top dose mostly 46.1 µM), for the others: at the highest dose ratio change, negative = inhibition, most hits filed as inhibitors | 200,000 compounds, 0.01% hits; active = well fitted inhibition curve with a large enough effect in the signal ratio, with a control signal flat, not every such curve was filed as active; inconclusive = small, poorly fitted or top-dose-only effect, or effect the other way, or a change in a side signal; the % refers to the signal ratio; also: potency is read from the fitted curve at half-maximal effect
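S3 HeLa stable clones carrying a lamin A-EGFP splicing minigene plus DsRed2 were seeded at 600 cells/well in Opti-MEM with 2% FBS, pin-dosed and incubated 48 h at 37°C. Acumen cytometry (488 nm) gave the GFP/RFP total-intensity ratio.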
12-hLO inh: 12-hLO (ALOX12) enzyme inhibition. P18054. purified 12-hLO, xylenol orange hydroperoxide absorbance. Potency, µM (doses to about 57.1 µM), inactives show top-dose activity change, negative = inhibition, usual class: inhibitors. 150,000 compounds, 0.12% hits; active = well fitted inhibition curve with a large enough effect; inconclusive = small, poorly fitted or top-dose-only effect; also: potency is read from the fitted curve at half-maximal effect; nearly all actives have a fitted effect of over 55% in size
Target sequence (P18054 whole entry, looked up): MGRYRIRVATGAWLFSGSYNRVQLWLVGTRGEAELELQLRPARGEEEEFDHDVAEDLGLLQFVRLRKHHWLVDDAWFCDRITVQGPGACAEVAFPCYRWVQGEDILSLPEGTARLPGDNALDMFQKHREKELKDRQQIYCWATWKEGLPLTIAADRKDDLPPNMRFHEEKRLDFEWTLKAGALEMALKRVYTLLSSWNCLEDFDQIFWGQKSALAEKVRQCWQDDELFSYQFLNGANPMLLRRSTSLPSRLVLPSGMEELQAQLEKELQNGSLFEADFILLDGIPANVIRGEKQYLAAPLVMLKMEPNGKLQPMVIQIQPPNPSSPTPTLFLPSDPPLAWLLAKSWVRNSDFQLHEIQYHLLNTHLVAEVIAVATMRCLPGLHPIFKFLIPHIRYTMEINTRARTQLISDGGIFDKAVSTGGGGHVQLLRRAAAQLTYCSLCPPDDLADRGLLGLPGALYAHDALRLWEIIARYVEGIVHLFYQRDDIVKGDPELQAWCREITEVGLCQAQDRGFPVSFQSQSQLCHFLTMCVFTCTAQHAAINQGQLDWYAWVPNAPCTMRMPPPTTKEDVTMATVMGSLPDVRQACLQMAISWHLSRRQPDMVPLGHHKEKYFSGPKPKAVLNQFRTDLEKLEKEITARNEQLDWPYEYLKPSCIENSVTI
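Purified human 12hLO (150 nM), preincubated 15 min with compound, then 40 uM arachidonic acid for 30 min, room temperature, Hepes pH 7.0 with 0.01% Triton X-100. Hydroperoxide detected by ferrous iron/xylenol orange; 573/405 nm absorbance ratio gives reaction progress.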
ALDH1A1 inh: ALDH1A1 (human) enzyme inhibition; Potency, µM (titrated, usually from 75.3 µM), for the others: at the highest dose activity, negative = inhibition, usual class: inhibitors; AID 1030; P00352; 220,000 compounds, 7.3% hits; Purified ALDH1A1, NADH fluorescence, propionaldehyde substrate;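 also: potency is read from the fitted curve at half-maximal effect; plate controls were no enzyme wells and a reference inhibitor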
* = called active by the depositor; ? = inconclusive; / = no result given; ! = a repeat was not active; [ ] = dose if it differs, or a comment. Unless noted, calls follow the shape of the dose curve; as a rule, active = well fitted inhibition curve with a large enough effect (not every such curve was filed as active); inconclusive = small, poorly fitted or top-dose-only effect, or another doubt; inactive = no such curve, though single readings can be large or run the other way. Unless noted, % is scaled to controls: 0 for no effect and ±100 for the full control effect.

SMILES	PNC inhibitor	HPGD block	LMNA splice mod	12-hLO inh	ALDH1A1 inh
O=c1c(-c2ccccc2)nc2cnc(N3CCNCC3)nc2n1-c1ccccc1	/	/	7.4%	/	?
O=C(CCCCCN1C(=O)c2ccccc2C1=O)Nc1ccc2c(c1)OCCO2	36.9	-11.6%	-2.0%	-1.5%	28.2µM*
O=C(COC(=O)COc1ccc(Br)cc1)NCCC1=CCCCC1	-28.6	-12.2%	-7.3%	-6.7%	?
CCSC1=N/C(=C\c2ccc(C(=O)O)cc2)C(=O)S1	-17.2	-23.9%	-1.4%	-2.8%	-8.4%
Cc1c(N/C=C(\Cl)C(=O)C(F)(F)F)c(=O)n(-c2ccccc2)n1C	/	/	/	/	31.6µM*
CCN(CC)c1ccc(C2N(C(=O)N3CCOCC3)CCN2S(=O)(=O)c2ccc(C)cc2)cc1 (configuration not stated)	?	-2.6%	8.2%	1.6%	7.94µM*
Cc1cccc(CN2CCN([C@@H](c3ccccc3)c3ccc(Cl)cc3)CC2)c1	/	-3.9%	-13.8%	-5.1%[25.6 µM]	-3.4%[20.9 µM]
COc1ccc(NC(=O)/C(C#N)=C/c2ccc(Sc3nncn3C)c([N+](=O)[O-])c2)cc1	/	/	8.7%[46 µM]	/	11.2µM*
Cc1ccc(-n2nc3c(n2)/C(=N/O)CC/C3=N\O)cc1	-100.0*	-18.8%	-5.4%	-7.8%	3.9%
CCOC(=O)c1cccc(NC(=O)c2oc3c(c2C)-c2nn(CC)cc2CC3)c1	/	/	-15.6%[46 µM]	/	/
CC(C)(C)OC(=O)NCC12C=CC(O1)C1C(=O)N(Cc3ccccc3)C(=O)C12 (configuration not stated)	27.4	-10.5%	-4.9%	-2.3%	3.16µM*
Cc1cccc(NC(=O)c2oc3ccc(S(=O)(=O)N4CCC5(CC4)OCCO5)cc3c2C)c1C	/	/	-6.8%[46 µM]	/	/
Cc1cc(NS(=O)(=O)N(C)C)ccc1C(C)C	20.9	15.8µM*	-13.2%	4.0%	?
Cc1nc(-c2ccc(C(=O)N3CCCC3)cc2)cs1	/	/	18.0%[46 µM]	/	25.1µM*
CS(=O)(=O)N(Cc1ccc(C(=O)NN=C2CCCC2)cc1)c1ccccc1	-16.0	-9.4%	-16.8%	4.0%	1.26µM*
O=C(CC(NC(=O)c1ccccc1Cl)c1ccccc1)NCCc1ccc(Cl)cc1 (configuration not stated)	-108.0*	-3.1%	-3.1%	2.3%	-3.1%
O=C(Cc1coc2ccc3ccccc3c12)N1CCCC1	2.6	12.6µM*	0.8%	1.4%	?
Cc1c(Cl)cccc1N=Cc1ccc([N+](=O)[O-])s1	?	-6.6%	?	-1.9%	?
O/N=C1\CC/C(=N\O)c2nn(-c3ccccc3Cl)nc21	-19.5	-7.1%	4.2%	-6.8%	-7.6%
Cn1cccc1/C=C1\SC(=S)N(NC(=O)c2cccc(Cl)c2)C1=O	-23.4	-16.7%	?	-24.9%	2µM*
O=C(Nc1cccc(Cl)c1)c1cccc(Oc2ccc([N+](=O)[O-])cc2Cl)c1	-3.6	-4.4%	?	1.5%	10µM*
O=C(O)/C=C\C(=O)Nc1ncn[nH]1	/	-0.4%	/	5.2%[11.4 µM]	-7.7%[13.5 µM]
N#C/C(=C\Nc1ccccn1)C(=O)c1ccco1	/	-21.0%	/	0.1%[11.4 µM]	-1.8%[13.5 µM]
CCOc1ccc(-c2c(C)nn3c(C)c(C(=O)NC(C)c4ccccc4)cnc23)cc1OCC (configuration not stated)	/	/	7.8%[46 µM]	/	/
Cc1ccc(NS(=O)(=O)c2ccc(CCC(=O)N3CCCC3)cc2)cc1	/	/	-2.0%[46 µM]	/	?
SMILES	PNC inhibitor	HPGD block	LMNA splice mod	12-hLO inh	ALDH1A1 inh
CC(=O)Nc1ccc(N2C(=O)CC(N3CC(C)OC(C)C3)C2=O)cc1 (configuration not stated)	7.9	-14.4%	0.8%	3.8%	7.94µM*
COc1ccccc1CNC(=O)c1ccc(Br)o1	?	39.8µM*	4.1%	1.2%[0.00818 µM]	?
COc1ccccc1N1CCN(/N=C/c2cc([N+](=O)[O-])ccc2Cl)CC1	/	/	/	/	22.4µM*
COc1cc(C(=O)N2CCN(c3ccc(Nc4ccccc4)nn3)CC2)cc(OC)c1OC	/	/	7.6%[46 µM]	/	/
CCN(C(=O)CN1C(=S)NC(C)(C)CC1C)c1ccc(C)c(C)c1 (configuration not stated)	/	/	-0.5%[46 µM]	/	28.2µM*
COc1ccc(Oc2ncnc3c2ncn3Cc2ccccc2)cc1	24.5	8.91µM*	-0.4%	0.0%	-5.7%
COC(=O)N1CCC2(CCN(C(=O)Nc3ccc(OC)cc3)CC2)CC1	/	-3.2%	/	-3.8%	-7.3%

Bioassay records as filed in PubChem.
